Results from PubChem BioAssay.
Activity calls are given as the source filed them.

Test system: not listed separately
Assay: CREB reporter modulators under forskolin, primary screen, cell-based, PC12, CRE-LacZ reporter, forskolin-stimulated (AID 1146);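 further: PC12 cells with 6xCRE LacZ reporter stimulated by forskolin 10 µM; beta-galactosidase reporter signal reflecting CREB driven transcription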
Details: luminescence, 4.5 h, higher = more signal, called active from +8 up or from −8 down

Row | Compound | z-score
1 | C=C(C(=O)CC[C@@H](OC(=O)c1ccccc1-c1ccccc1C(=O)O)c1cccc(OCCO)c1)C(C)C | 2.88 (inactive)
2 | CC(C)C[C@@H]1NC(=O)[C@H]2C[C@@H](C(=O)O)[C@@H](c3cccc(OCCO)c3)N2C1=O | -0.411 (inactive)
3 | Cc1ccc(S[C@]2(C(=O)NCc3ccccc3)CC(=O)N(Cc3ccccc3C(F)(F)F)[C@@H]2c2ccc(CO)cc2I)cc1 | 2.24 (inactive)
4 | CC(C)N1CC=CC23O[C@@H]4/C=C\CCCOC(=O)C4[C@H]2C(=O)N(C(C)CO)[C@@H]3C1=O (stereo partly drawn) | -0.869 (inactive)
5 | COC(=O)Cn1c(C(=O)N(C)C)cc2c1C[C@H]1CN(C(=O)c3ccccc3)[C@@](Cc3ccccc3)(C(=O)OC)[C@@H]21 | -0.637 (inactive)
6 | COc1c(C)cc(-c2cc3c(c(CCc4ccccc4)n2)[Si](C(C)C)(C(C)C)O[C@H]3c2ccccc2)cc1C | 0.412 (inactive)
7 | CCCCCN1CC=CC23O[C@@H]4/C=C\CCCOC(=O)C4[C@H]2C(=O)N(CCCCCO)[C@@H]3C1=O (stereo partly drawn) | 0.0118 (inactive)
8 | C[C@]1(C(=O)NCC(F)(F)F)c2ccccc2C(=O)N(Cc2cc(C(F)(F)F)cc(C(F)(F)F)c2)[C@H]1c1ccc(CO)cc1 | 0.0167 (inactive)
9 | COC(=O)C[C@H]1O[C@]2(C(=O)N(C)c3ccccc32)[C@@H](C)[C@@H]1[Si](C)(C)c1ccccc1 | -0.477 (inactive)
10 | COc1ccc([Si](C)(C)[C@H]2[C@H](CC(=O)N3CCC[C@H]3CO)O[C@@]3(C(=O)N(C)c4ccccc43)[C@@H]2C)cc1 | 1.33 (inactive)
11 | COCCOC(=O)N1C(=O)[C@@]2(c3cc(C#CCC(C(=O)OC)C(=O)OC)ccc31)[C@H](C(=O)N1CCc3cc(OC)c(OC)cc3C1)[C@H]1C(=O)O[C@H](c3ccccc3)[C@H](c3ccccc3)N1[C@@H]2c1ccccc1OCCO | 0.149 (inactive)
12 | O=C1C2C=CC(C(O)C(c3ccccc3)c3ccccc3)N(Nc3ccccc3F)C2C(=O)N1c1ccccc1 (stereo not drawn) | 0.993 (inactive)
13 | CC1C2C(CCCO)=CC(C3C(=O)N(C(N)=O)C(=O)C23)N1Cc1cccc(OC(F)(F)F)c1 (stereo not drawn) | 0.693 (inactive)
14 | CN(C)CCCC[C@@H]1NC(=O)[C@H]2C[C@@H](C(=O)NCCCCCCNC(=O)CS)[C@@H](c3cccc(OCCO)c3)N2C1=O | -1.09 (inactive)
15 | CCCC1(C(=O)OC)C=C2C(=C(C(C)C)C(=O)C2C)CN1 (stereo not drawn) | -0.645 (inactive)
16 | CCCCCCc1nc(Cc2cc(OC)c(OC)c(OC)c2)c(C)c2c1[Si](C(C)C)(C(C)C)OC2 | -0.634 (inactive)
17 | COc1c(C)cc(-c2nc(-c3ccccc3)c3c(c2C)CO[Si]3(C(C)C)C(C)C)cc1C | 0.456 (inactive)
18 | [N-]=[N+]=Nc1ccccc1C[C@]1(C(=O)N2CCCCC2)N=C(c2ccc(OCCCO)cc2)O[C@H]1c1ccccc1 | -0.0671 (inactive)

Target: Streptavidin (Streptomyces avidinii) (UniProt P22629)
Assay: streptavidin binders on small-molecule microarray, primary screen, artefact control for SMM compound annotation, biophysical, 635/667 nm fluorescence (AID 1147);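 further: signal reflects streptavidin binding to arrayed compounds as a control protein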
Details: streptavidin binding, higher = more signal

Sequence of Streptavidin (Streptomyces avidinii) (P22629 whole entry, looked up): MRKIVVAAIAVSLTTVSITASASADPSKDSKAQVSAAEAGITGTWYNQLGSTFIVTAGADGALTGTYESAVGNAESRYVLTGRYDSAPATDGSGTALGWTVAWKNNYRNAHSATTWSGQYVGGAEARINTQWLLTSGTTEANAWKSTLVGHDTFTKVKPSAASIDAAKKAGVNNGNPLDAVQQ

Row | Compound | composite z-score
19 | COc1cc(Cc2cc3c(c(CCc4ccccc4)n2)[Si](C(C)C)(C(C)C)O[C@H]3c2ccccc2)cc(OC)c1OC | 0.537
20 | C[C@]12C(=O)N(CCO)[C@@H]3C(=O)N(c4ccc(Cl)cc4)CC=CC31O[C@@H]1/C=C\CCCOC(=O)C12 (stereo partly drawn) | -0.542
21 | COc1cc2c(cc1O)C(C)N(Cc1sc3ccccc3c1Cl)CC2 (stereo not drawn) | 0.105
22 | CN1C(=O)C2C=CC(C(O)c3ccc([N+](=O)[O-])cc3)N(Nc3ccccc3)C2C1=O (stereo not drawn) | 1.65
23 | COC(=O)[C@@]1(Cc2ccc(F)cc2)[C@H]2c3cc(C(=O)N(C)C)n(CCF)c3C[C@H]2CN1C(=O)c1ccccc1 | 0.471
24 | O=C/C=C/c1ccc(-c2ccccc2)cc1 | 0.175
25 | C=C(C(=O)CC[C@@H](OC(=O)c1ccccc1-c1ccccc1C(=O)O)c1ccc(OCCO)cc1)C(C)C | 0.0206
26 | COc1ccc(C#Cc2ccc3c(c2)[C@]2(C(=O)N3)[C@H](c3ccccc3OCCO)N3[C@H](c4ccccc4)[C@H](c4ccccc4)OC(=O)[C@H]3[C@@H]2C(=O)NC[C@H](O)c2ccccc2)cc1 | 0.448
27 | O=C1NC(=O)C2C1C=CC(C(O)c1ccc(F)cc1)N2Nc1ccc(Cl)cc1Cl (stereo not drawn) | -0.346
28 | C[C@@]1([C@@H](NS(=O)(=O)c2cccc3cccnc23)c2ccc(-c3ccccc3)cc2)C[C@H]1C1CCCCC1 | 1.15
29 | O=C1N(Cc2ccccc2)c2ccccc2C[C@@]12N=C(c1ccc(OCCCO)cc1)O[C@H]2c1ccccc1 | 0.798
30 | COc1ccc(NN2C(C(O)c3ccccc3)C=CC3C(=O)N(C4CCCCC4)C(=O)C32)cc1 (stereo not drawn) | 0.929
31 | C[C@]1(C(=O)NC2CC2)c2ccccc2C(=O)N(Cc2cc(F)cc(C(F)(F)F)c2)[C@H]1c1ccc(CO)cc1 | -0.827
32 | O=C(CS)NCCCCCCNC(=O)[C@H]1C[C@H]2C(=O)NCC(=O)N2[C@H]1c1cccc(OCCO)c1 | -0.127
33 | COC(=O)[C@@]1(Cc2ccc(OC)cc2)[C@H]2c3cc(C(=O)N(C)C)n(Cc4c(CO)[nH]cc(C)c4=O)c3C[C@H]2CN1C(=O)c1ccccc1 | 0.27
34 | COCCCNC(=O)[C@@]1(Cc2ccccc2I)c2ccccc2C(=O)N(C2CCCCC2)[C@H]1c1ccc(CO)cc1 | -0.0972
35 | COC(=O)[C@@]1(Cc2ccc(OC)cc2)[C@@H]2[C@@H](CC(=O)[C@H]2CC(=O)C(=O)N(C)C)CN1C(=O)c1ccccc1 | 1.79
36 | C=C(C(=O)CC[C@@H](OC(=O)c1ccccc1-c1ccccc1C(=O)O)c1cccc(OCCO)c1)C(C)C | -0.364

Row | Compound | composite z-score
37 | CC(C)C[C@@H]1NC(=O)[C@H]2C[C@@H](C(=O)O)[C@@H](c3cccc(OCCO)c3)N2C1=O | -0.0612
38 | Cc1ccc(S[C@]2(C(=O)NCc3ccccc3)CC(=O)N(Cc3ccccc3C(F)(F)F)[C@@H]2c2ccc(CO)cc2I)cc1 | -0.464
39 | CC(C)N1CC=CC23O[C@@H]4/C=C\CCCOC(=O)C4[C@H]2C(=O)N(C(C)CO)[C@@H]3C1=O (stereo partly drawn) | -0.938
40 | COC(=O)Cn1c(C(=O)N(C)C)cc2c1C[C@H]1CN(C(=O)c3ccccc3)[C@@](Cc3ccccc3)(C(=O)OC)[C@@H]21 | 0.822
41 | COc1c(C)cc(-c2cc3c(c(CCc4ccccc4)n2)[Si](C(C)C)(C(C)C)O[C@H]3c2ccccc2)cc1C | -0.0663
42 | CCCCCN1CC=CC23O[C@@H]4/C=C\CCCOC(=O)C4[C@H]2C(=O)N(CCCCCO)[C@@H]3C1=O (stereo partly drawn) | -0.878
43 | C[C@]1(C(=O)NCC(F)(F)F)c2ccccc2C(=O)N(Cc2cc(C(F)(F)F)cc(C(F)(F)F)c2)[C@H]1c1ccc(CO)cc1 | -0.7
44 | COC(=O)C[C@H]1O[C@]2(C(=O)N(C)c3ccccc32)[C@@H](C)[C@@H]1[Si](C)(C)c1ccccc1 | 1.02
45 | COc1ccc([Si](C)(C)[C@H]2[C@H](CC(=O)N3CCC[C@H]3CO)O[C@@]3(C(=O)N(C)c4ccccc43)[C@@H]2C)cc1 | -0.28
46 | COCCOC(=O)N1C(=O)[C@@]2(c3cc(C#CCC(C(=O)OC)C(=O)OC)ccc31)[C@H](C(=O)N1CCc3cc(OC)c(OC)cc3C1)[C@H]1C(=O)O[C@H](c3ccccc3)[C@H](c3ccccc3)N1[C@@H]2c1ccccc1OCCO | 0.593
47 | O=C1C2C=CC(C(O)C(c3ccccc3)c3ccccc3)N(Nc3ccccc3F)C2C(=O)N1c1ccccc1 (stereo not drawn) | 1.58
48 | CC1C2C(CCCO)=CC(C3C(=O)N(C(N)=O)C(=O)C23)N1Cc1cccc(OC(F)(F)F)c1 (stereo not drawn) | 0.664
49 | CN(C)CCCC[C@@H]1NC(=O)[C@H]2C[C@@H](C(=O)NCCCCCCNC(=O)CS)[C@@H](c3cccc(OCCO)c3)N2C1=O | 0.0448
50 | CCCC1(C(=O)OC)C=C2C(=C(C(C)C)C(=O)C2C)CN1 (stereo not drawn) | -0.481
51 | CCCCCCc1nc(Cc2cc(OC)c(OC)c(OC)c2)c(C)c2c1[Si](C(C)C)(C(C)C)OC2 | -0.0336
52 | COc1c(C)cc(-c2nc(-c3ccccc3)c3c(c2C)CO[Si]3(C(C)C)C(C)C)cc1C | -0.0316
53 | [N-]=[N+]=Nc1ccccc1C[C@]1(C(=O)N2CCCCC2)N=C(c2ccc(OCCCO)cc2)O[C@H]1c1ccccc1 | 1.15
